Consider 20 molecules from PubChem BioAssay.

Values without a mark were called inactive. For some of these results: Results with a measured potency or affinity are listed apart. Activity calls are given as the source filed them. Unless noted, the rule behind the calls is not given here.

The nature of assay [1]: antimalarial activity against Dd2 strain (AID 2302;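 active = growth inhibition above 50% at the single 2 µM test dose, taken to imply half-maximal potency below 2 µM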;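 note: 0% = DMSO untreated growth and 100% = chloroquine plus artemisinin killed control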). The settings on record: P. falciparum Dd2 in RBCs, LDH growth readout, 72 h; at 2 µM; stronger effect = higher value.
The nature of assay [2]: human hepatoma cell viability loss – ATP luminescence, cytotoxicity control for P. falciparum antimalarial project, primary screen (AID 2303;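 active = inhibition above 50%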;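 note: 0% = DMSO wells and 100% = digitonin-killed cells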). The settings on record: HepG2 viability, 24-48 h, at 10 µM, stronger effect = higher value.
For assay [3], the target named is L-lactate dehydrogenase (Plasmodium falciparum (isolate CDC / Honduras)) (UniProt Q27743). The experiment in a line: PfLDH activity inhibition – cell lysate, 3D7 strain, counter-screen for P. falciparum growth inhibition project (AID 2304).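 Note: 0% = vehicle and 100% = reference inhibitor.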 The conditions noted are these: P. falciparum 3D7 crude extract, LDH APAD/NBT absorbance; at 2 µM; stronger effect = higher value. For orientation: Counterscreens check selectivity or assay interference.

Assay [4] in a line: inhibition of 3D7 malaria parasite growth – strain 3D7 (AID 2306).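 Note: 0% = DMSO wells and 100% = chloroquine plus artemisinin control wells.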 The settings on record: P. falciparum 3D7 erythrocytic growth, LDH absorbance, 72 h; at 2 µM; stronger effect = higher value.
Assay [5] addresses Calcium-dependent protein kinase 1 (Plasmodium falciparum (isolate 3D7)) (UniProt P62344). The assay can be described thus: PfCDPK1 kinase inhibitors, biochemical, TCAMS library (AID 1159585; cut-off not given, nearly all actives have IC50 up to about 0.98 µM;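 note: inhibitors leave more ATP so luminescence rises with inhibition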). The settings on record: recombinant PfCDPK1, Kinase-Glo ATP depletion luminescence.
For assay [6], the target named is Plasmodium falciparum protein kinase 6 (PK6, PF3D7_1337100) (UniProt Q8IDW1). The experiment in a line: PfPK6 kinase inhibitors, biochemical, TCAMS library (AID 1159586). The settings on record: recombinant PfPK6, Kinase-Glo ATP depletion luminescence. On the technique in general: In Kinase-Glo more light means more ATP remaining.
For assay [7], the target named is Protein kinase 7 (PK7), Plasmodium falciparum 3D7 (PF3D7_0213400) (UniProt Q7YTF7). The experiment in a line: inhibition of Plasmodium PK7 catalytic activity – biochemical, TCAMS antimalarial set, Kinase-Glo luminescence (AID 1159587). The settings on record: recombinant PfPK7, Kinase-Glo ATP depletion luminescence.
Assay [8] concerns the target Calcium-dependent protein kinase 4 (Plasmodium falciparum (isolate 3D7)) (UniProt Q8IBS5). The experiment in a line: PfCDPK4 kinase inhibitors, biochemical, TCAMS library (AID 1159588; cut-off not given, nearly all actives have IC50 up to about 0.91 µM). The settings on record: recombinant PfCDPK4, Kinase-Glo ATP depletion luminescence.

Chain of Protein kinase 7 (PK7), Plasmodium falciparum 3D7 (PF3D7_0213400) (Q7YTF7 1-343): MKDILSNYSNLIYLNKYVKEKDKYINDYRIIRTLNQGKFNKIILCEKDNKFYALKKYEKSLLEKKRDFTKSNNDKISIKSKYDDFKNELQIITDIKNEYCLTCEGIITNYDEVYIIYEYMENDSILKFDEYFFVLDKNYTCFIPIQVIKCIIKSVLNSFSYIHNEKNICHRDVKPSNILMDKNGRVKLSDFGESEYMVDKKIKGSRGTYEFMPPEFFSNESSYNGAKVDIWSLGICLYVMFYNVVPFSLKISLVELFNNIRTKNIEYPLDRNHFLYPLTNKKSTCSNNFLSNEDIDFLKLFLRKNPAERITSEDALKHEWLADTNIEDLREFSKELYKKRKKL
Chain of Calcium-dependent protein kinase 4 (Plasmodium falciparum (isolate 3D7)) (Q8IBS5 whole entry, looked up): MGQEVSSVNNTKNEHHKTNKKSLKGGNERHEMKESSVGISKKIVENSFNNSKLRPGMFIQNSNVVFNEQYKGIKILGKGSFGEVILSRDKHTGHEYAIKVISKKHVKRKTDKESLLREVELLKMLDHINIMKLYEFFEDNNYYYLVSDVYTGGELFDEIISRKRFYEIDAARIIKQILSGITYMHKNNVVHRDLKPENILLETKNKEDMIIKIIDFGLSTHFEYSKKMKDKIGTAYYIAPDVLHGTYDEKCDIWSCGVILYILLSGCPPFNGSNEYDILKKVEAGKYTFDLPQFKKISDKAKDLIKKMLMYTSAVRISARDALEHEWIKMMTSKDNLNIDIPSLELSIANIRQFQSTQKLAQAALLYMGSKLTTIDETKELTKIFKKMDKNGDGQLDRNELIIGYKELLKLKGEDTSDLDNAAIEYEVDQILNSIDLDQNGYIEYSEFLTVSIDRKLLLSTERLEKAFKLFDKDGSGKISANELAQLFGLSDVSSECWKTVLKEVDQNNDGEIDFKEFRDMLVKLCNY
Chain of Calcium-dependent protein kinase 1 (Plasmodium falciparum (isolate 3D7)) (P62344 whole entry, looked up): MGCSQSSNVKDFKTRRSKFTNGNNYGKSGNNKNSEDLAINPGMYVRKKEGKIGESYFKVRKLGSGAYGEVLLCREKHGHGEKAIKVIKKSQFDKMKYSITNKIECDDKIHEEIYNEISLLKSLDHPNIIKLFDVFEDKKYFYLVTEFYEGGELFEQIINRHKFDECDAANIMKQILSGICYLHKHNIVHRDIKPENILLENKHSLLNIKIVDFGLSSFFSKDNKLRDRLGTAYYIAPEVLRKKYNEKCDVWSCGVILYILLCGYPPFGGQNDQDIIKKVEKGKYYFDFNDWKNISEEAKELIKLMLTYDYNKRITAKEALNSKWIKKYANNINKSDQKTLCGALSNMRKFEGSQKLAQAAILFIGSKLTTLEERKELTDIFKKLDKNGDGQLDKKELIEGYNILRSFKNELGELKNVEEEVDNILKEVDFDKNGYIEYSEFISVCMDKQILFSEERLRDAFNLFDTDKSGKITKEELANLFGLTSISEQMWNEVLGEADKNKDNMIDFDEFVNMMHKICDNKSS
Chain of Plasmodium falciparum protein kinase 6 (PK6, PF3D7_1337100) (Q8IDW1 1-305): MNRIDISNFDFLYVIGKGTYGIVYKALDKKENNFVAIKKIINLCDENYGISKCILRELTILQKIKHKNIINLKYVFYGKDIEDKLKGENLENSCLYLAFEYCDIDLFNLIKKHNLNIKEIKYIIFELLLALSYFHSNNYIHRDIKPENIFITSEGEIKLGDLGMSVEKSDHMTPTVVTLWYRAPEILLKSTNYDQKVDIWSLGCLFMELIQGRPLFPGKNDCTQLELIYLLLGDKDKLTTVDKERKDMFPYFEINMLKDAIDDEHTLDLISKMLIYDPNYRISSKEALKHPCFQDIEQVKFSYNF
Chain of L-lactate dehydrogenase (Plasmodium falciparum (isolate CDC / Honduras)) (Q27743 whole entry, looked up): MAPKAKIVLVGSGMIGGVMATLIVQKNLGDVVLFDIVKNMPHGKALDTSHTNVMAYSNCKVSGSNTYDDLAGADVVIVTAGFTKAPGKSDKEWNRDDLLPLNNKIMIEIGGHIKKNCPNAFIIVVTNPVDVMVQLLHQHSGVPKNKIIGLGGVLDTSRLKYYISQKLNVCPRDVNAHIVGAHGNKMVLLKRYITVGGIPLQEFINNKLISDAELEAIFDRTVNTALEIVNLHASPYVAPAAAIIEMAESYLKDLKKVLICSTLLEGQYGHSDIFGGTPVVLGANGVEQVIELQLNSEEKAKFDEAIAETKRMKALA

The inhibition is the change of the read-out against control, counted positive when it falls. As for `CCCCOc1cc(CNCCCCCCNCc2cc(OCCCC)cc3ccccc23)c2ccccc2c1`, the figures for the growth inhibition in assay [1] and in assay [4] were 92% (active) and 101% (active), respectively. Also, the results for the inhibition in assay [2] and in assay [3] were 99% (active) and -5%, respectively. Further, the result in assay [5], in assay [6], in assay [7] and in assay [8] was inactive.
In the case of `O=C(/C=C/c1ccc(Cl)c(Cl)c1)N1CCC(NCc2ccc3[nH]ccc3c2)CC1`, the growth inhibition is 1% in assay [1] and 97% (active) in assay [4]. The inhibition in assay [2] is 44%; in assay [3], -2%. Also, the outcome in assay [5], in assay [6], in assay [7] and in assay [8] was inactive.
For `O=C(NCCCCN1CCC(c2ccc3c(c2O)CCCC3)CC1)c1ccc(-c2ccc(Cl)cc2)cc1`, the growth inhibition in assay [1] is 72% (active); in assay [4] it was 98% (active). The inhibition in assay [2] is 97% (active); in assay [3], 1%. Also, the result in assay [5], in assay [6], in assay [7] and in assay [8] was inactive.
On to `Cc1ccc(NC(=O)c2ccc(CN3CCCN(CC4CCCCC4)CC3)cc2)cc1C`, for which the growth inhibition was 32% in assay [1] and 86% (active) in assay [4]. For the same molecule, the figures for the inhibition in assay [2] and in assay [3] were 38% and 3%, respectively. In addition, the outcome in assay [5], in assay [6], in assay [7] and in assay [8] was inactive.
For `Cc1cccc2[nH]c(-c3ccc(-c4cccc(C(=O)N5CCCCC5C(C)O)c4)s3)nc12` (stereo not given), the figures for the growth inhibition in assay [1] and in assay [4] were 53% (active) and 101% (active), respectively. For the same molecule, the inhibition in assay [2] was 27%; in assay [3] it was -1%. In addition, the result in assay [5], in assay [6], in assay [7] and in assay [8] was inactive.
In the case of `COc1cccc(-c2nn(C)c3sc(C(=O)NCCN4CCN(c5ccccc5F)CC4)cc23)c1`, the growth inhibition was 40% in assay [1] and 85% (active) in assay [4]. Moreover, the inhibition is 9% in assay [2] and -5% in assay [3]. Moreover, the result in assay [5], in assay [6], in assay [7] and in assay [8] was inactive.
As for `Cc1cc(C)cc(NC(=S)NCCCCN2CCN(c3cccc(Cl)c3)CC2)c1`, the results for the growth inhibition in assay [1] and in assay [4] were 13% and 88% (active), respectively. Moreover, the inhibition was 11% in assay [2] and 3% in assay [3]. Also, the outcome in assay [5], in assay [6], in assay [7] and in assay [8] was inactive.
Turning to `CC(C)Cn1cc(C2CCN(CCN3CCC(CNC(=O)c4ccc(-c5ccc(C#N)cc5)cc4)CC3)CC2)c2ccccc21`, the growth inhibition in assay [1] is 98% (active); in assay [4], 100% (active). Besides, the inhibition in assay [2] was 28%; in assay [3] it was 8%. Further, the result in assay [5], in assay [6], in assay [7] and in assay [8] was inactive.
Turning to `O=C(/C=C/c1ccc(Cl)cc1)NCCCCCN1CCCN(C(=O)Nc2ccc(Cl)c(C(F)(F)F)c2)CC1`, the growth inhibition in assay [1] was 1%; in assay [4], 95% (active). The inhibition is 54% (active) in assay [2] and 1% in assay [3]. Moreover, the result in assay [5], in assay [6], in assay [7] and in assay [8] was inactive.
With `CC(C)CNCc1cccc(-c2ccc(CN(C(=O)NCCc3ccccc3)C3CCN(Cc4ccccc4)CC3)cc2)c1`, the growth inhibition in assay [1] was 47%; in assay [4] it was 98% (active). Moreover, the inhibition was 99% (active) in assay [2] and 5% in assay [3]. The outcome in assay [5], in assay [6], in assay [7] and in assay [8] was inactive.
Consider `Nc1nccc2ccc(-c3cccnc3)cc12`, for which the growth inhibition in assay [1] is 95% (active); in assay [4] it was 97% (active). For the same molecule, the inhibition is 9% in assay [2] and 2% in assay [3]. The result in assay [5], in assay [6], in assay [7] and in assay [8] was inactive.
With `CCCNCc1ccc(-c2ccc(CN(CCOC)C(=O)CC3CCCC3=O)cc2)nc1` (stereo not given), the growth inhibition in assay [1] was 9%; in assay [4] it was 93% (active). For the same molecule, the inhibition in assay [2] was 5%; in assay [3] it was 3%. Besides, the result in assay [5], in assay [6], in assay [7] and in assay [8] was inactive.
For `Cc1cccc2[nH]c(-c3ccc(-c4cccc(CNC(C)C)c4)s3)nc12`, the growth inhibition in assay [1] was 97% (active); in assay [4], 100% (active). The figures for the inhibition in assay [2] and in assay [3] were 12% and 2%, respectively. Further, the outcome in assay [5], in assay [6], in assay [7] and in assay [8] was inactive.
For `CC1(C)CC(NCCCCCCCOc2ccc(OCc3ccccc3)cc2)CC(C)(C)N1`, the values for the growth inhibition in assay [1] and in assay [4] were 73% (active) and 100% (active), respectively. Moreover, the inhibition in assay [2] was 99% (active); in assay [3], 0%. In addition, the outcome in assay [5], in assay [6], in assay [7] and in assay [8] was inactive.
In the case of `CCCC(C)c1ccc(N2C(N)=NC(N)=NC2(C)C)cc1` (stereo not given), the growth inhibition in assay [1] is 7%; in assay [4], 90% (active). Besides, the inhibition in assay [2] was 51% (active); in assay [3] it was 2%. The result in assay [5], in assay [6], in assay [7] and in assay [8] was inactive.
`COc1ccc2nccc([C@@H](O)CN3CCC(NCCOc4ccncc4)CC3)c2c1`: the figures for the growth inhibition in assay [1] and in assay [4] were -1% and 100% (active), respectively. Moreover, the results for the inhibition in assay [2] and in assay [3] were 11% and 1%, respectively. The result in assay [5], in assay [6], in assay [7] and in assay [8] was inactive.
For the molecule `COc1cc(Cc2cnc(N)nc2N)cc(OC(C)C)c1OC`, the growth inhibition is 15% in assay [1] and 91% (active) in assay [4]. Moreover, the inhibition in assay [2] is 10%; in assay [3], 0%. Further, the result in assay [5], in assay [6], in assay [7] and in assay [8] was inactive.
Turning to `CS(=O)(=O)CCNCc1nc(-c2ccc3ncnc(Nc4ccc(OCc5ccccc5)c(Cl)c4)c3c2)cs1`, the growth inhibition in assay [1] was 55% (active); in assay [4], 99% (active). For the same molecule, the inhibition is 13% in assay [2] and 2% in assay [3]. Further, the outcome in assay [5], in assay [6], in assay [7] and in assay [8] was inactive.
With `O=C(Nc1ccc2ccccc2c1)N1CCC(NCc2cccc([N+](=O)[O-])c2)CC1`, the growth inhibition in assay [1] was -3%; in assay [4] it was 98% (active). Besides, the inhibition was -1% in assay [2] and 2% in assay [3]. Moreover, the outcome in assay [5], in assay [6], in assay [7] and in assay [8] was inactive.
Turning to `CNCCNCc1cccc(-c2cccc(-c3nc4ccc(C(F)(F)F)cc4[nH]3)c2)c1`, the growth inhibition in assay [1] was 97% (active); in assay [4], 100% (active). Further, the inhibition in assay [2] is 22%; in assay [3], -2%. Besides, the outcome in assay [5], in assay [6], in assay [7] and in assay [8] was inactive.
